The results in this text go back to PubChem BioAssay (NCI).

Structures are written as SMILES. Values joined by “and” are separate entries in the source; they are usually repeats but may differ in a detail not shown here. Identical values can stand only once. Compounds without any hit were thinned out: in the full panel of roughly 83,000, 20% have a hit.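 Cells were grown in 96-well plates and exposed to the test compound at a single concentration for 48 hours; results are reported as percent growth, with values below 10 considered active.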 Values without a mark were called inactive.

The test deals with UACC-257 melanoma. As to the kind of experiment: NCI-60 one-dose screen, 48 h (100 = growth as untreated, 0 = no growth, -100 = all killed). Particulars: 10 µM unless noted.
On to `COc1ccc2c(c1)c(-c1nc(-c3c[nH]c4c(Cl)nccc34)cs1)cn2C`, for which the growth is 100%.

Regarding `C[C@]12CCc3c(ccc4cc(O)ccc34)[C@@H]1C[C@H](O)[C@@H]2O`, the growth is 102%.

In the case of `ON=C1CCCCCCCC1`, the growth was 104% and 107%.

Regarding `CCCCCCCCCCCCCCCC[N+](C)(C)CCN(Cc1ccc(OC)cc1)c1ncccn1`, the growth was 25.2% and 28.7%.

Take `Cc1nc2sc(C(=O)Nc3cccc4ncccc34)c(N)c2cc1C(C)O` (stereo not drawn): the growth is 75.9%.

Consider `C=C[C@]1(C)C=C2CC[C@@H]3C(C)(C)C(=O)CC[C@@]3(C)[C@@H]2CC1`, for which the growth was 106%.

As for `CC[C@H](C)[C@H](NC(=O)[C@H](CCCCN)NC(=O)[C@H](CCCCN)NC(=O)[C@@H](NC(=O)[C@@H](NC(=O)[C@@H](N)Cc1cnc[nH]1)[C@@H](C)CC)[C@@H](C)CC)C(=O)N[C@@H](CCCNC(=N)N)C(=O)N[C@H](C(=O)N[C@@H](Cc1c[nH]c2ccccc12)C(=O)N[C@@H](Cc1ccc(O)cc1)C(=O)N[C@@H](CCCNC(=N)N)C(=O)N[C@@H](CCCCN)C(=O)N[C@@H](C)C(=O)N[C@@H](Cc1c[nH]c2ccccc12)C(=O)N[C@@H](Cc1cnc[nH]1)C(=O)N[C@H](C(=O)N[C@@H](CC(C)C)C(=O)NCC(=O)N[C@@H](CCCCN)C(=O)N[C@H](C(N)=O)C(C)C)C(C)C)[C@@H](C)O`, the growth was 67.8%.

As to `CC(=O)N1N=C(c2ccc(F)cc2)CC1c1sc(N(C)Cc2ccccc2)nc1Cl` (stereo not drawn), the growth is 118%.
